Results taken from PubChem BioAssay (Tox21).
Inconclusive results are not listed. Calls of active or inactive are those of the source. Unless noted, calls come from the whole dose curve; as a rule, active = well fitted curve in the direction sought with a large enough effect in the repeat runs; inconclusive = weak or mixed curves; inactive = no such curve, though single readings can be large; an effect the other way counts as inactive or inconclusive.

Key:
[1] = qHTS assay to identify small molecule agonists of the hypoxia (HIF-1) signaling pathway - cell viability counter screen (AID 1224844; calls by dose curve; note: nearly all actives have a fitted effect of over 50% in size)
Method in brief: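 HRE-bla ME-180 cells in medium with 0.5% dialyzed FBS were preincubated 5 hrs at 37C, exposed to compounds for 17 hrs, then viability was read as CellTiter-Glo luminescence after 30 min at room temperature, in the reporter wells.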

[2] = qHTS assay to identify small molecule agonists of H2AX (AID 1224845; active = well fitted activation curve with a large enough effect in the signal ratio in the repeat runs, not every such curve was filed as active; the % refers to the signal ratio)
Method in brief: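 Phospho-H2AX Ser139 measured by HTRF (ex 320 nm; em 665 and 620 nm) after 24 hr antibody incubation. Compounds, 15 concentrations, 0.76% DMSO, were applied to CHO-K1 cells for 3hr at 37C before lysis.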

[3] = qHTS assay to identify small molecule agonists of the hypoxia (HIF-1) signaling pathway (AID 1224846; active = well fitted activation curve with a large enough effect in the signal ratio in the repeat runs, not every such curve was filed as active; the % refers to the signal ratio)
Method in brief: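 HRE-bla ME-180 cells (beta-lactamase reporter under hypoxia response element) were plated at 2,000 cells/well in medium with 0.5% dialyzed FBS, rested 5 hrs, then given compounds in DMSO for 17 hrs at 37C, 5% CO2. Reporter induction was read with CCF4-AM FRET substrate.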

[4] = qHTS assay to identify small molecule agonists of the estrogen related receptor (ERR) signaling pathway from Tox21 library (AID 1224849; calls by dose curve; note: nearly all actives have a fitted effect of over 15% in size); details: ERR reporter cell line, ONE-Glo luciferase, 18 h; at 92.4 µM (top of the series) unless noted
Method in brief: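 ERR reporter cell line (NTP) seeded, rested 6 h at 37 C/5% CO2, then pinned with Tox21 compounds in DMSO. After 18 h at 37 C, ONE-Glo luciferase luminescence was read following 30 min at room temperature.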

[5] = qHTS RealTime-Glo MT Cell Viability Assay in HepG2 cells - 24 hour (AID 1224867); note: nearly all actives have a fitted effect of over 50% in size
Method in brief: (§1)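 Cell number in HepG2 cultures estimated from NanoLuc luminescence generated by metabolic reduction of a prosubstrate by living cells. The homogeneous, nonlytic format allowed repeated reads at 0, 8, 16, 24, 32 and 40 h of compound exposure.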

[6] = A CellTox Green Cytotoxicity Assay to monitor cytotoxicity in HEK293 cells - 0 hour (AID 1224869); note: nearly all actives have a fitted effect of over 50% in size
Method in brief: (§2)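 HEK293 cells premixed with CellTox Green dye were seeded at 600 cells/well and left 5 h at 37 C/5% CO2 before pin transfer of 23 nL compound in DMSO. Fluorescence from dye bound to dead-cell DNA was read during 40 h treatment.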

[7] = qHTS RealTime-Glo MT Cell Viability Assay in HepG2 cells - 40 hour (AID 1224870); note: nearly all actives have a fitted effect of over 50% in size
Method in brief: (§3)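 Real-time viability: cells seeded at 600 per well together with NanoLuc and cell-permeant prosubstrate, compounds added after 5 h incubation. Luminescence tracked at 0, 8, 16, 24, 32 and 40 h of exposure.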

[8] = A CellTox Green Cytotoxicity Assay to monitor cytotoxicity in HEK293 cells - 40 hour (AID 1224871); note: nearly all actives have a fitted effect of over 45% in size
Method in brief: as §2

[9] = qHTS RealTime-Glo MT Cell Viability Assay in HepG2 cells - 8 hour (AID 1224873); note: nearly all actives have a fitted effect of over 55% in size
Method in brief: as §3

[10] = A CellTox Green Cytotoxicity Assay to monitor cytotoxicity in HEK293 cells - 24 hour (AID 1224875); note: nearly all actives have a fitted effect of over 45% in size
Method in brief: as §2

[11] = A CellTox Green Cytotoxicity Assay to monitor cytotoxicity in HepG2 cells - 16 hour (AID 1224876); note: nearly all actives have a fitted effect of over 45% in size
Method in brief: (§4)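 HepG2 cells were seeded together with the CellTox Green dye at 600 cells/well, left 5 h at 37 C/5% CO2, then given compounds in DMSO. Fluorescence from dye bound to dead-cell DNA was read repeatedly over 40 h of treatment at 37 C.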

[12] = qHTS RealTime-Glo MT Cell Viability Assay in HepG2 cells - 32 hour (AID 1224877); note: nearly all actives have a fitted effect of over 55% in size
Method in brief: as §1

[13] = A CellTox Green Cytotoxicity Assay to monitor cytotoxicity in HepG2 cells - 24 hour (AID 1224878); note: nearly all actives have a fitted effect of over 45% in size
Method in brief: as §4

[14] = A CellTox Green Cytotoxicity Assay to monitor cytotoxicity in HepG2 cells - 40 hour (AID 1224879); note: nearly all actives have a fitted effect of over 40% in size
Method in brief: as §4

[15] = qHTS RealTime-Glo MT Cell Viability Assay in HEK293 cells - 0 hour (AID 1224880)
Method in brief: (§5)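 HEK293 cells mixed with RealTime-Glo reagents (NanoLuc plus cell-permeant prosubstrate) at 600 cells/well, preincubated 5 h at 37 C/5% CO2, then given 23 nL compound in DMSO. Nonlytic luminescence from viable cells was read at 0, 8, 16, 24, 32 and 40 h.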

[16] = qHTS RealTime-Glo MT Cell Viability Assay in HEK293 cells - 40 hour (AID 1224874); details: RealTime-Glo luminescence; max response: hits give low values; note: nearly all actives have a fitted effect of over 50% in size
Method in brief: as §5

[17] = qHTS RealTime-Glo MT Cell Viability Assay in HEK293 cells - 32 hour (AID 1224868)
Method in brief: (§6)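 Homogeneous bioluminescent viability format in HEK293 cells (600 cells/well). Following 5 h at 37 C/5% CO2, 23 nL compound was pintooled; the signal was measured repeatedly during 40 h incubation.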

[18] = qHTS RealTime-Glo MT Cell Viability Assay in HEK293 cells - 16 hour (AID 1224872)
Method in brief: as §6

[19] = qHTS assay to identify small molecule agonists of H2AX - cell viability counter screen (AID 1224847; calls by dose curve; note: top concentration of the series differs between compounds; nearly all actives have a fitted effect of over 30% in size)
Method in brief: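 Viability of CHO-K1 (wild type) cells after 3 hr compound exposure was measured by CellTiter-Glo luminescence.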

[20] = qHTS assay to identify small molecule antagonists of the estrogen related receptor (ERR) signaling pathway from Tox21 library (AID 1224848); note: nearly all actives have a fitted effect of over 50% in size
Method in brief: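 Reading was by luminescence 30 min after ONE-Glo addition. Before that, ERR cells at 2,000 per well had rested 6 h at 37 C/5% CO2 and then received pin-tooled compounds in DMSO for 18 h at 37 C.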
% is set by controls: 0 for no effect and ±100 for the full control effect.

CCCCC(CC)COCCCN (configuration not stated)
inactive: Potency [1] | Potency [2] | outcome [3] | activity change, positive = activation [4] -26.6% | Potency [5] | Potency [6] | Potency [7] | Potency [8] | Potency [9] | Potency [10] | Potency [11] | Potency [12] | Potency [13] | Potency [14] | Potency [15]

CC(=O)c1c(C)c([N+](=O)[O-])c(C(C)(C)C)c([N+](=O)[O-])c1C
inactive: Potency [1] | Potency [2] | outcome [3] | Potency [5] | Potency [6] | Potency [7] | Potency [8] | Potency [9] | max response [16] -9.27% | Potency [10] | Potency [11] | Potency [12] | Potency [13] | Potency [14]

CCCCOc1cc(C(=O)OCCN(CC)CC)ccc1N
inactive: Potency [1] | Potency [2] | outcome [3] | Potency [5] | Potency [17] | Potency [6] | Potency [7] | Potency [18] | Potency [9] | max response [16] -18% | Potency [12] | Potency [15]

NC[C@H]1O[C@H](O[C@H]2[C@H](O)[C@@H](O[C@H]3O[C@H](CO)[C@@H](O)[C@H](N)[C@H]3O)[C@H](N)C[C@@H]2N)[C@H](O)[C@@H](O)[C@@H]1O
inactive: activity change, negative = cytotoxicity [1] -8.41% [at 6.97 µM] | activation (H2AX phosphorylation) [2] -0.622% [at 14 µM] | activity change, negative = cytotoxicity [19] 4.56% [at 14 µM] | activity, negative = inhibition [20] 17.9% [at 8.39 µM] | activity change, positive = activation [4] 8.77% [at 8.39 µM] | activity change, negative = cytotoxicity [5] -0.929% [at 6.97 µM] | activity change, negative = cytotoxic [17] 12.4% [at 6.97 µM] | cytotoxicity [6] 6.99% [at 6.97 µM] | activity change, negative = cytotoxic [7] -6.23% [at 6.97 µM] | cytotoxicity increase [8] 9.35% [at 6.97 µM] | activity change, negative = cytotoxicity [18] 8.96% [at 6.97 µM] | viability change, negative = cytotoxic [9] 5.97% [at 6.97 µM] | max response [16] 12.1% | activity change [10] 8.95% [at 6.97 µM, hits give high values] | cytotoxicity increase [11] 10.8% [at 6.97 µM] | activity change, negative = cytotoxic [12] -15.9% [at 6.97 µM] | cytotoxicity [13] 10.9% [at 6.97 µM] | cytotoxicity increase [14] 9.32% [at 6.97 µM] | activity change, negative = cytotoxicity [15] 12.9% [at 6.97 µM]

N=C(N=C(N)N)N1CCOCC1
inactive: Potency [1] | Potency [2] | Potency [19] | Potency [20] | activity change, positive = activation [4] 10.8% [at 42.5 µM] | Potency [5] | Potency [17] | Potency [6] | Potency [7] | Potency [8] | Potency [18] | Potency [9] | max response [16] 6.38% | Potency [10] | Potency [11] | Potency [12] | Potency [13] | Potency [14] | Potency [15]

CC(=O)SCc1ccco1
inactive: Potency [1] | Potency [2] | outcome [3] | Potency [5] | Potency [6] | Potency [7] | Potency [8] | Potency [18] | Potency [9] | max response [16] 13.4% | Potency [10] | Potency [11] | Potency [12] | Potency [13] | Potency [14] | Potency [15]

Cc1ccccn1
inactive: Potency [1] | Potency [2] | outcome [3] | Potency [20] | activity change, positive = activation [4] 1.44% | Potency [5] | Potency [6] | Potency [7] | Potency [8] | Potency [9] | max response [16] 4.7% | Potency [10] | Potency [11] | Potency [12] | Potency [13] | Potency [14] | Potency [15]
